Assay results: PubChem BioAssay AID2314 (National Center for Advancing Translational Sciences (NCATS), 2010)
Several values for one entry are separate records, joined by “and”; a condition that tells them apart may be missing. Equal entries are not always repeated. The campaign covered roughly 300,000 compounds. About 37,000 (12%) were called active. The sample holds actives, similar compounds and a random draw of the others, so the mix is not that of the screen. Values without a mark were called inactive. Cut-off read from the data, not from the text of the source: active = max response mostly above about 13% (no sharp cut-off); inactive = mostly below about 14%.

Experiment: Cycloheximide Counterscreen for Small Molecule Inhibitors of Shiga Toxin; note: read at 38.3 µM for the half of the compounds with a filed dose; 0% is about no effect
Details: cell reporter, cycloheximide protein synthesis inhibition counterscreen; active compounds read high

Compared with `Cc1cc(C(C)(C)C)oc1C(=O)N(CC(=O)NC1CCCC1)Cc1ccc(Cl)cc1`, `Cc1ccc(NC(=O)CSCC(=O)NC2CCCCC2)cc1` is lower in max response: 2.13% for the first, 1.06% for the second.

First: Cc1ccc(S(=O)(=O)N2CC(C)N(S(C)(=O)=O)C2)cc1 (centres undefined)
Second: COc1ccc(S(=O)(=O)N2CCN(C(=O)N(C)C)C2C)cc1 (centres undefined)
The max response of the first is higher: -4.88% for the first, -6.24% for the second.

First: CC(=O)N/C(=N/c1nc(C)cc(C)n1)Nc1ccc(F)cc1F
Second: Cc1cc(NC(=O)CSc2nc(=O)cc(N)n2-c2ccc(F)cc2)no1
The max response of the first is lower: -4.27% for the first, -1.93% for the second.

Going from `COc1ccc(C/C(C)=N/NC(=O)c2ccncc2)cc1` to `C/C(=N\NC(=O)Cc1ccc(Br)cc1)c1cccnc1`, the max response falls from 3.76% to 1.49%.

Compared with `CCCCCNC(=O)Cc1ccc(OC)cc1`, `COc1ccc(CNC(=O)c2c[nH]c3c(OC)cc(OC)cc3c2=O)cc1` is higher in max response: -1.71% for the first, 2.74% for the second.

First: O=C1COc2ccc(S(=O)(=O)Nc3ccc(OC(F)(F)F)cc3)cc2N1
Second: Cc1nnc2n1N=C(c1ccc3c(c1)NC(=O)CO3)CS2
The max response of the first is lower: -6.66% for the first, -0.735% for the second.

Compared with `Fc1cccc(Cl)c1COc1ccc(-c2nnco2)cc1`, `Fc1ccc(COc2cccc(-c3n[nH]c(=S)o3)c2)cc1` is lower in max response: 24.9% for the first, 5.34% for the second.

Going from `Cc1cccc(C(=O)Nc2nnc(S(=O)(=O)N3CCCCCC3)s2)c1` to `CN1CCN(c2ccc(S(=O)(=O)N3CCCCC3)cc2NC(=O)Cc2ccccc2F)CC1`, the max response rises from -1.9% to 0.822%.

First: O=C1/C(=C/c2ccc(F)cc2)SC(=S)N1CCCC(=O)N1CCCCC1CCO (centres undefined)
Second: Cc1cc(F)ccc1N1CCC(N2CCN(C)C(CCO)C2)CC1 (centres undefined)
The max response of the first is higher: 0.37% for the first, -1.8% for the second.

Going from `COc1ccc(CC(=O)Nc2cc(S(=O)(=O)N3CCCCC3)ccc2N2CCN(C)CC2)cc1` to `Cc1ccc(N2CC(C(=O)Nc3ccc(S(=O)(=O)N4CCCC4)cc3)CC2=O)cc1C` (centres undefined), the max response falls from -2.16% to -2.43%.

First: CCCNC(=O)C(=O)Nc1cc2c3c(c1)CCC(=O)N3CCC2
Second: CCN(CC)CCCNC(=O)c1c(O)c2cc(F)cc3c2n(c1=O)C(C)CC3 (centres undefined)
The max response of the first is higher: -6.21% for the first, -7.23% for the second.

Compared with `CCCn1c(C2CCCN2c2nc(-c3ccc(OC)cc3)cs2)nc2ccccc21` (centres undefined), `CCCn1c(C(O)c2cc(OC)ccc2OC)nc2ccccc21` (centres undefined) is lower in max response: 3.07% for the first, -2.36% for the second.

First: COC(=O)c1ccc(CSc2ccc3nnc(-c4ccccc4)n3n2)o1
Second: COc1ccccc1OCc1ccc(C(=O)NC(C)c2ccccc2)o1 (centres undefined)
The max response of the first is higher: 15.3% for the first, -0.796% for the second.

Compared with `S=C(Nc1ccc(Br)cc1Cl)NC1CCN(Cc2ccccc2)CC1`, `S=C(Nc1ccc(Br)cc1)NC1CCN(Cc2ccccc2)CC1` is higher in max response: -4.37% for the first, -1.87% for the second.

First: CC(C)CNC(=S)Nc1ccc(F)cc1
Second: Cc1cc(C)cc(NC(=S)NCc2ccc(F)cc2)c1
The max response of the first is lower: -3.91% for the first, -3.19% for the second.

Going from `CC(Oc1ccc(Br)cc1Br)C(=O)NC1CCCC1` (centres undefined) to `C/C(=N\NC(=S)NC1CCCCC1)c1ccc(C)o1`, the max response rises from -1.67% to 26.6%.

First: Cc1ccc(/C=N/NC(=S)Nc2cccc(S(=O)(=O)N(C)C)c2)o1
Second: CN(C)S(=O)(=O)c1ccc(N/C=C(\[N+](=O)[O-])S(=O)(=O)c2ccccc2)cc1
The max response of the first is higher: 11.3% for the first, -2.27% for the second.

First: Cc1ccc(-n2c(C)nnc2SCC(=O)NC2CC2)cc1
Second: O=C(CSc1nnc(-c2cccs2)n1-c1ccccc1)NCc1ccco1
The max response of the first is higher: 1.87% for the first, -2.76% for the second.

Compared with `O=C(CN1CCN(Cc2ccccc2)CC1)Nc1ccc(F)c(F)c1`, `Cc1cccc(CN2CCC(CNC(=O)Nc3ccc(F)c(Cl)c3)CC2)c1` is lower in max response: 2.05% for the first, 0.642% for the second.

First: COc1ccc(C2CC(c3cccs3)=NN2c2nc(C)c(C(C)=O)s2)cc1OC (centres undefined)
Second: COc1ccc(CC(=O)NC2CCSc3ccccc32)cc1OC (centres undefined)
The max response of the first is higher: 14% for the first, 2.51% for the second.

First: O=C(N/C(=C\c1ccc([N+](=O)[O-])cc1)C(=O)N1CCOCC1)c1cccc(Br)c1
Second: O=C(Nc1ccc2ccccc2c1)/C(=C/c1cccc(Br)c1)NC(=O)c1ccco1
The max response of the first is higher: 0.841% for the first, -5.2% for the second.

First: COc1ccc(/C=C/C(=O)Nc2c(C)nn(C)c2C)cc1COc1ccc(Br)cc1
Second: COc1ccc(OC)c(C(=O)c2coc3ccc(OC)cc23)c1
The max response of the first is lower: -4.32% for the first, -2.15% for the second.

Compared with `Cc1ccc(S(=O)(=O)N2CCN(c3ccccc3)CC2)cc1C`, `Cc1cc(Br)ccc1NC(=O)c1cnc(N2CCN(c3ccccn3)CC2)c2ccccc12` is lower in max response: -2.26% for the first, -4.22% for the second.

First: CN(CC(=O)Nc1c(Cl)cccc1Cl)C(=O)CNC(=O)C1CCCCC1
Second: Cc1nnc(SC(C)C(=O)Nc2ccc(S(=O)(=O)NC3CCCCC3)cc2)s1 (centres undefined)
The max response of the first is higher: 5.73% for the first, -4.95% for the second.

Going from `O=C(O)CCc1nc2cc(Cl)ccc2n(Cc2ccccc2)c1=O` to `Cc1cc(NC(=O)CSc2nc3ccccc3n2CC(C)C)no1`, the max response rises from -1.53% to 16.2%.

First: CCOCCCN(C)C1CCN(C(=O)c2oc3ccccc3c2NC(=O)Cc2cccc([N+](=O)[O-])c2)CC1
Second: O=C(Nc1ccccc1)O/N=C1\CCCCC1c1ccc([N+](=O)[O-])cc1[N+](=O)[O-] (centres undefined)
The max response of the first is lower: -8.08% for the first, -0.778% for the second.

Compared with `COc1ccc(OC)c(C(=O)c2ccc(C(=O)O)cc2)c1`, `COc1ccc(/C(C)=N\NC(=O)c2ccc(-c3ccccc3)cc2)c(F)c1` is lower in max response: 5.22% for the first, 0.503% for the second.

Compared with `CC(C)(C)NC(=O)c1cccc(NC(=O)Cc2ccc(Br)cc2)c1`, `C/C(=N\NC(=O)c1cccc([N+](=O)[O-])c1)c1cccnc1` is higher in max response: -3.99% for the first, 11.9% for the second.

Going from `CN(C)C(=O)c1nc2ccc(Cl)cn2c1CNCc1cccc(OC(F)(F)F)c1` to `CCOC(=O)c1c(NC(=O)Cn2nc(C(F)(F)F)cc2C)sc2c1CCC2`, the max response rises from 0.689% to 4.3%.

Going from `C/C(=N\NC(=O)c1cc(-c2ccc(O)cc2)nc2ccccc12)c1cccnc1` to `C/C(=N\NC(=O)c1cccnc1)c1ccc(-n2ccnc2)cc1`, the max response falls from 17% to -1.63%.

Going from `COCc1c(C(=O)N/N=C(\C)c2ccncc2)nnn1-c1nonc1N` to `C/C(=N\NC(N)=S)c1ccncc1`, the max response falls from -0.414% to -1.83%.

Compared with `C/C(=N\NC(N)=S)c1cccnc1`, `CNC(=O)C(NC(=O)c1ccccc1)=C(C)C` is higher in max response: -2.63% for the first, 3.38% for the second.

First: CC1CCc2sc(C(=O)N/N=C/C3CCCCC3)cc2C1 (centres undefined)
Second: CSc1ccc(CN2C(=O)NC3(CCCCCC3)C2=O)cc1
The max response of the first is higher: 8.2% for the first, -3.95% for the second.

Going from `C/C=N/NC(=O)CCCC(=O)N/N=C/C` to `COc1ccccc1C(=O)COC(=O)CNS(=O)(=O)c1ccc(NC(C)=O)cc1`, the max response rises from -6.46% to 3.07%.

First: CCCc1nc2oc3c(OCC)ncnc3c2c2c1COC(C)(C)C2
Second: COc1ccc(-n2c(SCC(=O)NCc3ccco3)nnc2-c2c[nH]c3ccccc23)cc1
The max response of the first is lower: -2.02% for the first, 1.31% for the second.

Compared with `CCOC(=O)/C(N=Nc1cc(C(=O)O)cc(C(=O)O)c1)=C(\O)CCl`, `CC(C)C[C@H](NC(=O)N1CC(=O)Nc2ccccc21)C(=O)N[C@H](Cc1ccccc1)C(=O)O` is lower in max response: -1.38% for the first, -1.39% for the second.

Going from `COc1ccc2c(c1)CCC/C2=N\OC(=O)c1ccccc1F` to `O=C(O)C1CCN(C(=O)c2cc(F)cc3c2OCOC3)CC1`, the max response falls from 33% to -2.01%.

Going from `Cc1ccc(NC(=O)CSc2sc3c(O)cc(=O)[nH]c3c2C#N)cc1C` to `CC(C)[C@@H](C(=O)O)N(Cc1cccc(CN([C@H](C(=O)O)C(C)C)S(C)(=O)=O)c1)S(C)(=O)=O`, the max response rises from -5.26% to -2.74%.

In the case of `COc1ccc(C/C(C)=N/NC(=O)c2cc(C)oc2C)cc1`, the max response is reported as 26.5% (active).
With `Fc1ccc(COc2ccc(-c3nnco3)cc2)cc1` the max response was 52.6% (active).
For `CCN1CCN(c2ccc(S(=O)(=O)N3CCCCC3)cc2NC(=O)Cc2c(Cl)cccc2Cl)CC1`, the max response was 44.2% (active).
In the case of `CCCn1c(CCNc2nc(-c3ccc(OC)cc3)cs2)nc2ccccc21`, the max response is reported as 6.09% (active).
In the case of `Cc1ccc(NC(=S)NC2CCCC2)cc1`, the max response is reported as 26.6% (active).
For `Cc1ccc(/C=N/NC(=S)NC2CCCCC2)o1`, the max response was 24.4% (active).
For `Cc1cc(Br)ccc1NC(=S)NC1CCCC1`, the max response was 30.4% (active).
In the case of `Cc1ccc(NC(=S)Nc2ccc(F)cc2)cc1`, the max response is reported as 8.11% (active).
In the case of `COc1ccc2occ(C(=O)c3ccc(N=C(C)N(C)C)cc3)c2c1`, the max response is reported as 28.3% (active).
For `C/C(=N\NC(=O)c1ccc2ccccc2c1)c1cccnc1`, the max response was 34.4% (active).
With `C/C(=N\NC(=O)c1cc2c(s1)CCC(C)C2)c1cccnc1` (centres undefined) the max response was 19.2% (active).
With `C/C(=N/NC(=O)c1ccn(C)n1)c1ccncc1` the max response was 51.6% (active).
With `C/C(=N\NC(=O)c1cccnc1)c1ccc(-c2ccccc2)cc1` the max response was 12.6% (active).
For `C/C(=N\NC(=O)c1nc(C)cc(C)n1)c1ccccc1`, the max response was 31.4% (active).
With `O=C(Nc1ccccc1)O/N=C1/CCCc2occc21` the max response was 19.6% (active).
In the case of `O=C(CSc1nnc(-c2c[nH]c3ccccc23)n1-c1ccc(F)cc1)NCc1ccco1`, the max response is reported as 11.7% (active).
With `CCN(CC)C(=O)CC(c1ccc2c(c1)OCO2)c1c(OC)cc(OC)c2c(-c3ccccc3)cc(=O)oc12` (centres undefined) the max response was 7.27% and 12.1%.
In the case of `Cc1ccc2nc(-c3ccc(SCC(=O)Nc4cc(C)on4)nc3)[nH]c2c1`, the max response is reported as 40.1% (active).
